# The full data set covers some 8,800 targets. This sample favours those with a hit. About 0.5% of all pairs of compound and target were hits. A number with no mark means an inactive call.
# Legend:
# Assay in all cases: log2 fold change, soluble protein after heating vs DMSO (PISA); higher = thermal stabilisation; K562 lysate, 10 uM; active = over 0.2 and 3.5 SD of the protein, either way, in both replicates (recomputed)
# erlotinib = compound: C#Cc1cccc(Nc2ncnc3cc(OCCOC)c(OCCOC)cc23)c1 [erlotinib]
# Summary of the method: (§1)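 Thermal stability, expressed as log-two fold change relative to solvent controls, is given from duplicates. Crude K562 extract in PBS pH 7.4 with 1 mM MgCl2, at 1 mg/mL protein, was treated with 10 μM compound for 30 min and heated in aliquots for 3 min across 48°C-58°C. After pooling, adjustment to 0.5% NP-40 at 4°C and centrifugation at 21,000xg for 90 min, supernatant protein was measured by TMTpro 16plex LC-MS/MS with channel sums equalised.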
# [1] = compound: C/C(=N\NC(=O)C1=CC(=CC=C1)S(=O)(=O)N2CCOCC2)/C3=C(C=CC(=C3)Cl)O
# Summary of the method: as §1
# [2] = compound: C1=CC(=CC=C1C2=NC3=C(N2)C=C(C=C3)C(=O)N)OC4=CC=C(C=C4)Cl
# Summary of the method: as §1
# [3] = compound: C1=CC2=C(C=CC(=C2)/C=C\3/C(=O)NC(=NCC4=CC=CS4)S3)N=C1
# Summary of the method: as §1
# [4] = compound: C1=CC2=NC=CN=C2C=C1/C=C/3\C(=O)NC(=O)S3
# Summary of the method: as §1
# [5] = compound: C1=CC=C(C=C1)C2=NC(=C(N2)C3=CC=NC=C3)C4=CC(=C(C=C4)Cl)O
# Summary of the method: as §1
# [6] = compound: C1=CC=C2C(=C1)C3=NNC4=CC=CC(=C43)C2=O
# Summary of the method: as §1
# [7] = compound: C1CCN(C1)C(=O)NC2=CC=CC(=C2)NC3=NC=C(C(=N3)NCCC4=CN=CN4)Br
# Summary of the method: as §1
# [8] = compound: C1CN(CCC1(CC2=CC=C(C=C2)Cl)N)C3=NC=NC4=C3C=CN4
# Summary of the method: as §1
# IRAK-1-4 Inhibitor I = compound: C1COCCN1CCN2C3=CC=CC=C3N=C2NC(=O)C4=CC(=CC=C4)[N+](=O)[O-] [IRAK-1-4 Inhibitor I]
# Summary of the method: as §1
# ibrutinib = compound: C=CC(=O)N1CCC[C@@H](n2nc(-c3ccc(Oc4ccccc4)cc3)c3c(N)ncnc32)C1 [ibrutinib]
# Summary of the method: as §1
# [9] = compound: CC(=O)c1cnc2ccc(-c3cc(Cl)c(O)c(Cl)c3)nc2c1N[C@H]1CC[C@H](CN(C)C)CC1
# Summary of the method: as §1
# ralimetinib = compound: CC(C)(C)Cn1c(N)nc2ccc(-c3[nH]c(C(C)(C)C)nc3-c3ccc(F)cc3)nc21 [ralimetinib]
# Summary of the method: as §1
# [10] = compound: CC(C)(O)CC(=O)NCCn1ccc2ncnc(Nc3ccc(Oc4cccc(C(F)(F)F)c4)c(Cl)c3)c21
# Summary of the method: as §1
# [11] = compound: CC(C)C1=C2N=C(C=C(N2N=C1)NCC3=CC=CC=C3)NCCCCCCN
# Summary of the method: as §1
# [12] = compound: CC1=C(C(CC(=O)N1)C2=CC=C(C=C2)C(F)(F)F)C(=O)NC3=C(C=C4C(=C3)C=NN4)F
# Summary of the method: as §1
# [13] = compound: CC1=C(C2=C(C=C1)C(=O)C3=CC=CC=C3N2CCCN)C
# Summary of the method: as §1
# [14] = compound: CC1=C(C=C(C=C1)NC(=O)C2=CC(=CC=C2)C(C)(C)C#N)NC3=CC4=C(C=C3)N=CN(C4=O)C
# Summary of the method: as §1
# [15] = compound: CC1=C(C=C(C=C1)NC(=O)C2=CC(=CC=C2)N(C)C)NC(=O)C3=CC=C(C=C3)O
# Summary of the method: as §1
# [16] = compound: CC1=CC=C(C=C1)SC2=C3C=C(SC3=CN=C2)C(=O)N
# Summary of the method: as §1
# UniProt P22830, sequence (P22830 whole entry, looked up): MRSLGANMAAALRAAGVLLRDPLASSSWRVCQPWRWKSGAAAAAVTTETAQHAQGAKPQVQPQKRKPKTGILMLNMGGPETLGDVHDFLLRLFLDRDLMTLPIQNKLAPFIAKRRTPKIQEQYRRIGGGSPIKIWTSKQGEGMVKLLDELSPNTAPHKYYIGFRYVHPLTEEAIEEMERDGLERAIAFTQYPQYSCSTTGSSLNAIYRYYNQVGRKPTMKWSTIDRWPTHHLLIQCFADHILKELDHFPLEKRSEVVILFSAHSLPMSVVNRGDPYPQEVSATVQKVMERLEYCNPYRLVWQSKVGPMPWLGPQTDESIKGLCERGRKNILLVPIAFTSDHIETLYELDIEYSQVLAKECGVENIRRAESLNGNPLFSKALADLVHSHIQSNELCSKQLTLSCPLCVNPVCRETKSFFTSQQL
# UniProt Q9BQI3, sequence (Q9BQI3 whole entry, looked up): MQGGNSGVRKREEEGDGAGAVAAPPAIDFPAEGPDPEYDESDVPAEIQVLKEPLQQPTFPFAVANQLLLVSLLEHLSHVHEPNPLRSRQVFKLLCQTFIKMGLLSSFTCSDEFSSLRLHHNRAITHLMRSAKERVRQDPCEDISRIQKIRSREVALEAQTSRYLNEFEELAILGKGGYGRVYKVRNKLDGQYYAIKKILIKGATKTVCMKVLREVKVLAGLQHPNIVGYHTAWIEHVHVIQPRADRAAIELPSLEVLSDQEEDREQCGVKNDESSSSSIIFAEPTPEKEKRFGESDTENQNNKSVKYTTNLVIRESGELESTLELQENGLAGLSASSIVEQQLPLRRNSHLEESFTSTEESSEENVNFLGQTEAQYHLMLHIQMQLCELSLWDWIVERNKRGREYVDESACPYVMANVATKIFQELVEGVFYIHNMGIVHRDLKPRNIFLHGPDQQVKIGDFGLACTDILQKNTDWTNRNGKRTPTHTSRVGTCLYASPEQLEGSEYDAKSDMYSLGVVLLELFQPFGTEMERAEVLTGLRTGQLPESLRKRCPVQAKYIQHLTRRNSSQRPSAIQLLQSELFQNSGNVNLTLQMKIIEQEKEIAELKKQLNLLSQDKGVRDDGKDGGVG
# UniProt Q8N6R0, sequence (Q8N6R0 whole entry, looked up): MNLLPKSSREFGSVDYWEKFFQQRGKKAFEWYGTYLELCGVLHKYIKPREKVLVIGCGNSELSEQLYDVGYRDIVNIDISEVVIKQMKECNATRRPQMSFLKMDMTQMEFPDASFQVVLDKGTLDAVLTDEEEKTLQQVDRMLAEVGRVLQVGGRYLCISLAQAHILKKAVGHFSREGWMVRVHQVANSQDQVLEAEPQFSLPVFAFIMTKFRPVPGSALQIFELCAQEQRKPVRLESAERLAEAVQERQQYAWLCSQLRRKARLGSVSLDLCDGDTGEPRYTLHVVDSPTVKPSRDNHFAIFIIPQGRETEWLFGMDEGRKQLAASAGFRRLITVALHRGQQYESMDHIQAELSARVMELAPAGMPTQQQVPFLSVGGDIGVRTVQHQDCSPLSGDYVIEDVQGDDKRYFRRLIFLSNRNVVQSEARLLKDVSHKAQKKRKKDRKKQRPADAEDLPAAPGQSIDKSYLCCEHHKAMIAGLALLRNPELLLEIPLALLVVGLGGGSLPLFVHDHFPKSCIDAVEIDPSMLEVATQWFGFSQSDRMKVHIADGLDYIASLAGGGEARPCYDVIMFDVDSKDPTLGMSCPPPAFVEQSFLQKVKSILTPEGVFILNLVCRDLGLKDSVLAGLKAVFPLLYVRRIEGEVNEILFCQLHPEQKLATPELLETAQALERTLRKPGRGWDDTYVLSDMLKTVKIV
# UniProt P11413, sequence (P11413 whole entry, looked up): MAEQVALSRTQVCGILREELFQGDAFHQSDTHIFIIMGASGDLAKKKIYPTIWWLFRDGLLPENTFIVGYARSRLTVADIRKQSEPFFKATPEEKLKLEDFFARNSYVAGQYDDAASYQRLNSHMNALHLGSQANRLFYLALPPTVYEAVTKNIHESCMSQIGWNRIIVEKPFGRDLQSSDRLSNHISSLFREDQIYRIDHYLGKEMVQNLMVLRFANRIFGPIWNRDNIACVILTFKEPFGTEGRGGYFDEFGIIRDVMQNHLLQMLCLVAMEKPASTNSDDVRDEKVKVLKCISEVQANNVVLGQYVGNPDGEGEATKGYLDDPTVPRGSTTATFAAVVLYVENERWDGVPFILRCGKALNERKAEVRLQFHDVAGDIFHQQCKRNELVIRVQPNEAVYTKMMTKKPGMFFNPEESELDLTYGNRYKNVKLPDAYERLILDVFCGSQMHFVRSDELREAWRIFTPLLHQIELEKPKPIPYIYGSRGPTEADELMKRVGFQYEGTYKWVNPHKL
# UniProt A6NHQ2, sequence (A6NHQ2 whole entry, looked up): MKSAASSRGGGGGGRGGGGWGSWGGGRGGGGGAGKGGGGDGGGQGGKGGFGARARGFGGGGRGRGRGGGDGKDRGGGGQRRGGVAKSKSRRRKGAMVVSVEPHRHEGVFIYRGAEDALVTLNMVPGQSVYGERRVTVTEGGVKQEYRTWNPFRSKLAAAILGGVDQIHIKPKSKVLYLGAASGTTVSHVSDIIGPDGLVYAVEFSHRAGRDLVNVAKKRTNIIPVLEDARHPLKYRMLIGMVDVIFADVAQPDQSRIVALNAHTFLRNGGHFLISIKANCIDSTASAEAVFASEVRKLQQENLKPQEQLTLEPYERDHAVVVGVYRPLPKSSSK
# UniProt Q01844, sequence (Q01844 whole entry, looked up): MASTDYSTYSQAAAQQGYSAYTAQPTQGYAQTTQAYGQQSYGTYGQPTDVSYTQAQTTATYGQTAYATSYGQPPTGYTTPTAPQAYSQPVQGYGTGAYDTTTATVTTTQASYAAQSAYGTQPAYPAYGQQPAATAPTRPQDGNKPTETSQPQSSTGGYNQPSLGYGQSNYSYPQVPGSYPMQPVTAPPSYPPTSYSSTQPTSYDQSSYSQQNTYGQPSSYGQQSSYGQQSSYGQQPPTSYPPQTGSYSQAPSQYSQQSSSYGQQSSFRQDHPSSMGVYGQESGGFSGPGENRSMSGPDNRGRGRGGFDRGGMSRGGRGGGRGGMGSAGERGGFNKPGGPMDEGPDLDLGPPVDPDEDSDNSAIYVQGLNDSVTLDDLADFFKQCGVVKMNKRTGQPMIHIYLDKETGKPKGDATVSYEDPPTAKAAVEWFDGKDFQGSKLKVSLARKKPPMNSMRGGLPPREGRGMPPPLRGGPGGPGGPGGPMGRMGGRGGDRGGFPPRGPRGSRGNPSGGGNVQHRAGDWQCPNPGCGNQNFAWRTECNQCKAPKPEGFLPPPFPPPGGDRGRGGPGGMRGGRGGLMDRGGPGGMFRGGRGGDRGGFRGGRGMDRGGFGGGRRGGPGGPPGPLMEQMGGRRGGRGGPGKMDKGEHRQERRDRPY
# UniProt Q8NCA5, sequence (Q8NCA5 whole entry, looked up): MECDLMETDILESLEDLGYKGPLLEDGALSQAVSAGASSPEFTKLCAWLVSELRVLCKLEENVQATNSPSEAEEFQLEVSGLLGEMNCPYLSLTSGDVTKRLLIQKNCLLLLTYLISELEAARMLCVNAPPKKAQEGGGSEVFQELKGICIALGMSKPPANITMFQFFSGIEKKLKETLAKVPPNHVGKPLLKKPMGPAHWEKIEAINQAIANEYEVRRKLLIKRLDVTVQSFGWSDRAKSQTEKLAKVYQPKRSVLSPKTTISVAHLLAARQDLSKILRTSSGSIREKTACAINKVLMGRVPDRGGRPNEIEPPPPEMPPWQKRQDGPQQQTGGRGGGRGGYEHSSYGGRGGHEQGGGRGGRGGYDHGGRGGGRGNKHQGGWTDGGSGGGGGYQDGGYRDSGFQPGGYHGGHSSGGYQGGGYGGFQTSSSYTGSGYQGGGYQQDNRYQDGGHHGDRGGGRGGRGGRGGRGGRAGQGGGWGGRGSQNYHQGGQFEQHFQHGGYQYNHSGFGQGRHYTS
# UniProt P34913, sequence (P34913 whole entry, looked up): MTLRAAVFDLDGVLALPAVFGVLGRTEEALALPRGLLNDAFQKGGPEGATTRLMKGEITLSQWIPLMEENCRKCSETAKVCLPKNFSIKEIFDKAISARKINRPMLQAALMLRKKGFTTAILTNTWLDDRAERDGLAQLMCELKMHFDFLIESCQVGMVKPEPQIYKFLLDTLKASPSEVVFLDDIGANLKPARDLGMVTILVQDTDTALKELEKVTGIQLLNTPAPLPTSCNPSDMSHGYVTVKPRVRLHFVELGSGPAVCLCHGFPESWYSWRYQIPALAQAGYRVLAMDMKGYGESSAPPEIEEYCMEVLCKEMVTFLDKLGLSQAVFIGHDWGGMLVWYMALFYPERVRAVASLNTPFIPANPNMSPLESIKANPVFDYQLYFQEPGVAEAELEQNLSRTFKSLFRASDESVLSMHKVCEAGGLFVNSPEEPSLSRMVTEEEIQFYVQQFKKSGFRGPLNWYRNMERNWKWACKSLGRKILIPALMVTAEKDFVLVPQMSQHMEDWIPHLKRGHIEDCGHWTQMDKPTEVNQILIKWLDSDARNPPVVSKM
Target,log2 fold change (erlotinib),log2 fold change [1],log2 fold change [2],log2 fold change [3],log2 fold change [4],log2 fold change [5],log2 fold change [6],log2 fold change [7],log2 fold change [8],log2 fold change (IRAK-1-4 Inhibitor I),log2 fold change (ibrutinib),log2 fold change [9],log2 fold change (ralimetinib),log2 fold change [10],log2 fold change [11],log2 fold change [12],log2 fold change [13],log2 fold change [14],log2 fold change [15],log2 fold change [16]
FECH isoform 2 (UniProt P22830),0.101,0.062,-0.321,0.42,-0.014,0.354,0.673,0.183,-0.009,0.644,0.091,0.104,-0.034,0.504,0.327,-0.263,0.287,0.748,0.028,-1.11 (active)
G6PD isoform 2 (UniProt P11413),0.034,0.05,0.024,0.016,0.018,-0.001,-0.002,0.006,0.011,0.001,-0.006,0.001,0.023,0.012,0.018,-0.02,0.045,-0.002,0.024,0.003
EIF2AK1 (UniProt Q9BQI3),-0.016,0.087,0.017,-0.02,0.029,-0.027,-0.016,-0.02,-0.006,-0.01,0.007,-0.151,0.028,0.034,-0.017,-0.001,-0.007,0.044,0.018,-0.072
DYRK1A (UniProt Q13627),-0.061,-0.057,-0.004,0.186,0.175,0.016,0.084,-0.008,-0.034,-0.046,-0.019,0.264 (active),-0.003,0.011,0.01,0.007,0.005,-0.007,-0.024,0.034
ERBIN isoform 8 (UniProt Q96RT1),0,-0.002,-0.008,0.044,-0.032,-0.001,-0.034,0.007,0.023,-0.034,0.029,-0.011,-0.003,0.01,-0.003,-0.037,0.012,-0.007,0.019,-0.01
FAM98A (UniProt Q8NCA5),-0.004,-0.026,0.028,-0.048,-0.02,0.01,0.014,-0.05,-0.017,-0.04,-0.033,-0.019,0.046,0.008,0.014,0.04,-0.045,0.008,0.035,0.029
EPHX2 (UniProt P34913),-0.024,0.133,0.156,0.036,-0.023,-0.014,0.014,0.077,-0.002,-0.014,0.051,-0.002,-0.001,-0.02,0.099,0.004,-0.006,0.11,0.06,0.051
FBLL1 (UniProt A6NHQ2),-0.003,-0.015,-0.008,0.059,0.075,-0.031,-0.031,0.021,0.022,-0.004,-0.042,-0.031,0.029,-0.056,-0.014,0.001,-0.121,0.006,0.049,-0.018
ESPL1 (UniProt Q14674),0.147,0.019,0.074,-0.086,0.009,-0.011,0.054,-0.025,0.006,-0.028,-0.076,-0.335,0.002,0.01,0.04,-0.005,-0.036,-0.04,0.076,-0.371 (active)
GAPVD1 isoform 6 (UniProt Q14C86),0.01,0,-0.051,0.01,0.019,0,-0.013,0.007,-0.025,-0.015,0.005,0.003,0.031,-0.004,-0.018,0.028,0.008,0.003,0.011,0.018
EWSR1 isoform 5 (UniProt Q01844),-0.135,-0.037,-0.1,0.012,0.015,0.037,0.015,-0.009,-0.028,0.018,-0.016,-0.026,-0.017,-0.011,0.038,-0.012,0.016,-0.023,-0.033,0
EEF1AKNMT (UniProt Q8N6R0),0.048,0.029,-0.02,-0.039,0.005,0,-0.065,0.011,0.053,-0.015,-0.016,0.017,0.096,0.023,0.017,-0.003,-0.024,0.002,-0.021,0.002

# Reference: the supplement of paper PMC10849652
